# Key:
# Conditions in all cases: concentration: 1 μM,replicates: in singlicate; n = 1
# [1] = test system: JAK1(JH2domain-pseudokinase)
# [2] = test system: JAK2(JH1domain-catalytic)
# [3] = test system: JAK3(JH1domain-catalytic)
# JNK1 = test system: T1, JNK1
# T1 construct: gene MAPK8
# JNK2 = test system: T2, JNK2
# T2 construct: gene MAPK9
# JNK3 = test system: T3, JNK3
# T3 construct: gene MAPK10
# KIT-autoinhibited = test system: KIT-autoinhibited
# KIT = test system: KIT
# LATS1 = test system: LATS1
# LATS2 = test system: LATS2
# LCK = test system: LCK
# LIMK1 = test system: LIMK1
# LIMK2 = test system: LIMK2
# LKB1 = test system: T4, LKB1
# T4 construct: gene STK11
# LOK = test system: T5, LOK
# T5 construct: gene STK10
# LRRK2 = test system: LRRK2
# LTK = test system: LTK
# LYN = test system: LYN
# LZK = test system: T6, LZK
# T6 construct: gene MAP3K13
# MAK = test system: MAK
# 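Also: KINOMEscan kinase panel screen.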
SMILES,%Inh [1],%Inh [2],%Inh [3],%Inh (JNK1),%Inh (JNK2),%Inh (JNK3),%Inh (KIT-autoinhibited),%Inh (KIT),%Inh (LATS1),%Inh (LATS2),%Inh (LCK),%Inh (LIMK1),%Inh (LIMK2),%Inh (LKB1),%Inh (LOK),%Inh (LRRK2),%Inh (LTK),%Inh (LYN),%Inh (LZK),%Inh (MAK)
CSc1nccc(-c2c(-c3ccc(F)cc3)ncn2CCCN2CCOCC2)n1.Cl [SB-217146],40%,39%,0%,10%,45%,34%,32%,0%,0%,0%,0%,3%,0%,0%,8%,0%,4%,0%,0%,0%
O=C(NOCC1CC1)c1cc(Br)c(F)c(F)c1Nc1ccc(I)cc1Cl,39%,0%,0%,12%,0%,0%,0%,13%,14%,0%,0%,0%,0%,7%,2%,0%,0%,9%,9%,37%
c1ccc(Oc2ccc(Nc3ccnc4ccc(-c5ccccn5)cc34)cc2)cc1 [GW407034],0%,22%,0%,20%,16%,18%,0%,45%,1%,0%,83%,5%,0%,0%,0%,5%,0%,22%,0%,59%
Cc1ccc2c(-c3ccnc(Nc4ccc(C(F)(F)F)cc4)n3)cnn2n1 [GW819776],57%,29%,0%,91.5%,53%,78%,34%,78%,0%,0%,10%,2%,0%,24%,16%,0%,28%,1%,0%,20%
COc1cccc(CNC(=O)NC2CCN(c3ccnc(Nc4cc(OC)c(OC)c(OC)c4)n3)C2)c1 (stereo not shown) [GSK1379765],11%,89%,0%,29%,9%,25%,0%,60%,0%,5%,34%,9%,82%,0%,49%,0%,78%,0%,32%,31%
CC(C)S(=O)(=O)N1CCN(Cc2ccc3c(c2)nc(NC(=O)c2ccsc2)n3C[C@H](O)c2ccccc2)CC1 [GW635815],0%,77%,54%,19%,10%,15%,20%,87%,0%,0%,39%,0%,0%,0%,0%,66%,25%,0%,69%,18%
C[C@@H](Oc1cc(-n2cnc3ccc(-c4ccncc4)cc32)sc1C(N)=O)c1ccccc1Cl [GSK483724],0%,19%,0%,45%,27%,18%,6%,36%,3%,54%,40%,20%,0%,0%,92.2%,8%,25%,0%,0%,29%
CS(=O)c1ccc(-c2coc3ccc(-c4n[nH]c(=O)o4)cc23)cc1 (stereo not shown),3%,23%,23%,23%,20%,16%,0%,0%,11%,21%,0%,0%,0%,16%,99.7%,13%,0%,16%,2%,0%
Cc1ccc(Nc2ccnc(Nc3ccc4c(c3)CS(=O)(=O)C4)n2)cc1O.Cl [GW579362],99.1%,99.1%,98.2%,98.4%,87%,95.1%,41%,99.8%,0%,21%,97.3%,35%,49%,29%,83%,79%,55%,84%,58%,73%
Cn1ccc2ncnc(Oc3ccc(NC(=O)Nc4cccc(C(F)(F)F)c4)c(Cl)c3)c21,45%,11%,25%,9%,0%,0%,37%,100%,9%,0%,79%,0%,0%,11%,99.9%,0%,56%,63%,0%,28%
CCCC(=O)Nc1n[nH]c2ncccc12 [SB-601436],4%,18%,0%,20%,6%,1%,0%,0%,40%,0%,14%,0%,0%,0%,3%,0%,4%,0%,0%,7%

# Reference: article PMC5540273 (PLoS ONE, 2017)
